Our source for the composite z-score and z-score values is PubChem BioAssay.

Test [1] can be described thus: small molecules captured by biotinylated probe aFSTL3 – biochemical, small-molecule microarray, fluorescence 635/667, stem cell growth factor project, primary screen (AID 1064).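 Note: measures binding of the biotinylated anti-FSTL3 antibody to printed compounds.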 The settings on record: higher = more signal.
A short description of test [2]: binders from COS7 lysate, DM2A8 probe, primary screen, torsin A project, cell lysate, small-molecule microarray, fluorescence 635/667 (AID 1065). The settings on record: higher = more signal, COS7 lysate expressing mutant human TOR1A.
Test [3] can be described thus: small molecules captured by biotinylated probe aFGF2 – biochemical, small-molecule microarray, fluorescence 635/667, stem cell growth factor project, primary screen (AID 1067).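 Note: measures binding of biotinylated aFGF2 protein to printed compounds on slides; z-score merges feature fluorescence and signal-to-noise across triplicate slides.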 The settings on record: higher = more signal.
Test [4] in a line: small molecules captured by biotinylated probe aFGF10 – biochemical, small-molecule microarray, fluorescence 635/667, stem cell growth factor project, primary screen (AID 1071).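 Note: score merges 667 nm spot intensity and signal to noise from triplicate slides.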 The settings on record: higher = more signal.
For test [5], the target named is Neurogenic locus notch homolog protein 2 (Homo sapiens) (UniProt Q04721). Put plainly: small molecules binding Notch2 protein – biochemical, small-molecule microarray, 635 nm fluorescence, stem cell growth factors, primary screen (AID 1073). The settings on record: higher = more signal.
Test [6] addresses Pro-neuregulin-1, membrane-bound isoform (Homo sapiens) (UniProt Q02297). The test can be described thus: small molecules binding neuregulin-1 protein – biochemical, small-molecule microarray, fluorescence 635/667, psychiatric disease protein project, primary screen (AID 1075).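 Note: score combines 667 nm spot fluorescence with signal to noise.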 The settings on record: NRG1 binding, 635 nm fluorescence, higher = more signal.
Test [7] relates to Neuregulin-1 EGF-like domain. Put plainly: small molecules binding NRG1 EGF domain – biochemical, small-molecule microarray, 635 nm fluorescence, primary screen (AID 1081).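 Note: binding of the protein to compounds printed on small-molecule microarray slides.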 The settings on record: higher = more signal.
A short description of test [8]: FRG1 expression reporter modulators in myotubes – cell-based, C2C12 myotubes, firefly/Renilla luciferase, luminescence, FRG1 inhibition for FSHD, primary screen (AID 1084). The settings on record: FRG1 promoter luciferase, higher = more signal, called active from +8 up or from −8 down.
Test [9] is described as follows: small molecules captured by biotinylated probe aFST – biochemical, small-molecule microarray, fluorescence 635/667, stem cell growth factor project, primary screen (AID 1086).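 Note: score merges 667 nm fluorescence with signal-to-noise of each printed compound spot.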 The settings on record: higher = more signal.
Test [10] in a line: binders of probe aHhip on microarray, primary screen, stem cell growth factor project, biochemical, small-molecule microarray, fluorescence 635/667 (AID 1087).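 Note: score merges spot fluorescence at 667nm with spot signal to noise ratio.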 The settings on record: higher = more signal.
Test [11] concerns PRMT1 (protein arginine N-methyltransferase 1). The test can be described thus: small molecules binding arginine methyltransferase PRMT1 – biochemical, small-molecule microarray, 635 nm fluorescence, primary screen (AID 1088).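 Note: binding of Prmt1 protein to compounds spotted on small-molecule microarray slides.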 The settings on record: higher = more signal.
A short description of test [12]: growth effects on S. cerevisiae YJM789 – YJM789 clinical isolate, OD600, 24 h, basal, primary screen (AID 1089).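 Note: growth of clinical yeast isolate S. cerevisiae YJM 789 seeded 1000 cells per well; test concentration not given here.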 The settings on record: higher = more signal, called active from +8 up or from −8 down.
Test [13] is described as follows: S. pombe growth modifiers, basal conditions – strain 972, OD600, 24 h, no modulator, primary screen (AID 1090).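 Note: basal condition with compound alone and no growth modifier present; test concentration not given here.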 The settings on record: S. pombe 972 growth, higher = more signal, called active from +8 up or from −8 down.
Test [14] is described as follows: budding yeast growth modifiers under rapamycin – strain BY4716, OD600, 96 h, primary screen (AID 1091). Note: test concentration not given here. The settings on record: S. cerevisiae BY4716 + rapamycin, higher = more signal, called active from +8 up or from −8 down.
Test [15] has as its target Torsin-1A-interacting protein 2 (Homo sapiens) (UniProt Q8NFQ8). Put plainly: small molecules binding lysate-expressed LULL1 – cell lysate, human LULL1 lysate, 635/667 nm fluorescence, primary screen (AID 1092).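 Note: probe is lysate of COS7 cells overexpressing human LULL1; score merges per-feature 667 nm fluorescence with signal-to-noise.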 The settings on record: small-molecule microarray, hLULL1 lysate binding, 635 nm fluorescence; higher = more signal.
Test [16] can be described thus: optical density change of DRC41 E. coli – strain DRC41, OD650, 24 h, E. coli filamentation project, primary screen (AID 1093).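 Note: MC1000 strain lacking acrAB efflux and sulA so SOS filamentation is blocked; test concentration not given here.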 The settings on record: E. coli DRC41 growth, higher = more signal, called active from +8 up or from −8 down.
Test [17] is described as follows: probe aLefty2 binding to arrayed compounds – biochemical, biotinylated probe, 635/667 nm fluorescence, primary screen (AID 1094).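 Note: score merges spot fluorescence near 667 nm with spot signal-to-noise ratio.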 The settings on record: small-molecule microarray, higher = more signal.
In test [18] the test system is Noggin (protein binding on small-molecule microarray). Put plainly: small molecules binding Noggin protein – biochemical, 635/667 nm fluorescence, primary screen (AID 1095).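 Note: score merges 667 nm feature fluorescence with signal to noise over triplicate slides.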 The settings on record: 635 nm fluorescence, higher = more signal.
In test [19] the target is Neurogenic locus notch homolog protein 3 (Homo sapiens) (UniProt Q9UM47). Put plainly: small molecules binding NOTCH3 protein – biochemical, 635/667 nm fluorescence, primary screen (AID 1096). The settings on record: small-molecule microarray, 635 nm fluorescence, higher = more signal.
Test [20] in a line: probe aEGFR binding to arrayed compounds – biochemical, biotinylated probe, 635/667 nm fluorescence, primary screen (AID 1097).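 Note: probe is a biotinylated anti-EGFR antibody binding compounds printed on slides; score combines fluorescence near 667 nm and signal to noise of each spot.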 The settings on record: small-molecule microarray, higher = more signal.

Activity calls are given as the source filed them.

Sequence of Neurogenic locus notch homolog protein 3 (Homo sapiens) (Q9UM47 whole entry, looked up): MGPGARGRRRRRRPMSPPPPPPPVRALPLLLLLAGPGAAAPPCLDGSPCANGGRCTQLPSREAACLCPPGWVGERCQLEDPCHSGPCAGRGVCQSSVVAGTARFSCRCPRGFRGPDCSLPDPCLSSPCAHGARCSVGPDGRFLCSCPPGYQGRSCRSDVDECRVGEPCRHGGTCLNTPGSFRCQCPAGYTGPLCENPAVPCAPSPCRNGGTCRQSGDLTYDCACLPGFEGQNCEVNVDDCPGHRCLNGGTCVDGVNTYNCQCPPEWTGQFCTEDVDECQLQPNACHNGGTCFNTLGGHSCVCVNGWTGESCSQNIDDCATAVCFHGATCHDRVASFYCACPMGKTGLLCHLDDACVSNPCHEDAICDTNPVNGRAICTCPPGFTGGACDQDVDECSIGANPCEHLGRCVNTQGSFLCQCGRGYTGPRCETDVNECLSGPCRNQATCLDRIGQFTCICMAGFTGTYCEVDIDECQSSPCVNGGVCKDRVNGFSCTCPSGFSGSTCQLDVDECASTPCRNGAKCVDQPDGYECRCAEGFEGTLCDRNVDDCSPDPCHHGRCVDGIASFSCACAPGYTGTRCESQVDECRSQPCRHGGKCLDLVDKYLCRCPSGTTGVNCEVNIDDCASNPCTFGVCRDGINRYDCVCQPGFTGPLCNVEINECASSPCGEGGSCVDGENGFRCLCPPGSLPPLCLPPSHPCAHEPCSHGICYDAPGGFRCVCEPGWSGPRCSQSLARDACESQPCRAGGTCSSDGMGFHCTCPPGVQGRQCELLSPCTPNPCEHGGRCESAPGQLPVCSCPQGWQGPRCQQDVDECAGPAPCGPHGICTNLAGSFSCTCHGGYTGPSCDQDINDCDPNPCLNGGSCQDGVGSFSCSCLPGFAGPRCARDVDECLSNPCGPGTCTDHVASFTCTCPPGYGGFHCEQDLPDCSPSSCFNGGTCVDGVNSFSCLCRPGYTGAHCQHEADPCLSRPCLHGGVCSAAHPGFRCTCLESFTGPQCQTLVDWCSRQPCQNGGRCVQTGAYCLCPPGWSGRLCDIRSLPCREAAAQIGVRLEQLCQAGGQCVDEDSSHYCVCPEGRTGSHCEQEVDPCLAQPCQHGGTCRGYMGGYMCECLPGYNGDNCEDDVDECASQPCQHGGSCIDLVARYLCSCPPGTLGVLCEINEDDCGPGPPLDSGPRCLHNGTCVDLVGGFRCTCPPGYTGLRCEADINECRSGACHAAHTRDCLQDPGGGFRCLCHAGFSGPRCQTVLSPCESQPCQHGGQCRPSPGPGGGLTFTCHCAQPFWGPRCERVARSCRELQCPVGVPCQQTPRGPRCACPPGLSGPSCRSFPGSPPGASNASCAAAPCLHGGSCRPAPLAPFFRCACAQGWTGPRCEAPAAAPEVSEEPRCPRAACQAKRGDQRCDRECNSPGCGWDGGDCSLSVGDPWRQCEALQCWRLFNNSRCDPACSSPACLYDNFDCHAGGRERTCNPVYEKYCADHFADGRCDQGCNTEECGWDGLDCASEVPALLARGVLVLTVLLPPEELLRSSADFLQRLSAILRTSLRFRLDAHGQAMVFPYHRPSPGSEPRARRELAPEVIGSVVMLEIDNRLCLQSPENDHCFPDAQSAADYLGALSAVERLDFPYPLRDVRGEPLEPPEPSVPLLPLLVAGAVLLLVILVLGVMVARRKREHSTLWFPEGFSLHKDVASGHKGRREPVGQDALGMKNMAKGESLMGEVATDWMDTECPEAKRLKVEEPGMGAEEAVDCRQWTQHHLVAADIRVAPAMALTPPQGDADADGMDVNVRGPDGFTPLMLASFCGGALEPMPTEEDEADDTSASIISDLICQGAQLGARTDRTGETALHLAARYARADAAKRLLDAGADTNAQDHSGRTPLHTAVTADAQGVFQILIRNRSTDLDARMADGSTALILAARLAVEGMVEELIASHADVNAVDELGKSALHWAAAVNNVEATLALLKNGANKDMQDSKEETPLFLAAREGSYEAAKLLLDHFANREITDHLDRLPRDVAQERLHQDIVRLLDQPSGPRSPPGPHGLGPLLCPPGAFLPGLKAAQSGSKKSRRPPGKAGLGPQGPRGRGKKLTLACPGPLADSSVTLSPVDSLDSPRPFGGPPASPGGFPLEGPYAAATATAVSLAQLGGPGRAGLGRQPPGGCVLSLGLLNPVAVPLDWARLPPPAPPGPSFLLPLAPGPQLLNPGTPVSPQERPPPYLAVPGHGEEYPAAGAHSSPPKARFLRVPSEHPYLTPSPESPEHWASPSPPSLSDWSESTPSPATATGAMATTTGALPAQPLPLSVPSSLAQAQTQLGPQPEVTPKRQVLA
Sequence of Neurogenic locus notch homolog protein 2 (Homo sapiens) (Q04721 whole entry, looked up, canonical isoform): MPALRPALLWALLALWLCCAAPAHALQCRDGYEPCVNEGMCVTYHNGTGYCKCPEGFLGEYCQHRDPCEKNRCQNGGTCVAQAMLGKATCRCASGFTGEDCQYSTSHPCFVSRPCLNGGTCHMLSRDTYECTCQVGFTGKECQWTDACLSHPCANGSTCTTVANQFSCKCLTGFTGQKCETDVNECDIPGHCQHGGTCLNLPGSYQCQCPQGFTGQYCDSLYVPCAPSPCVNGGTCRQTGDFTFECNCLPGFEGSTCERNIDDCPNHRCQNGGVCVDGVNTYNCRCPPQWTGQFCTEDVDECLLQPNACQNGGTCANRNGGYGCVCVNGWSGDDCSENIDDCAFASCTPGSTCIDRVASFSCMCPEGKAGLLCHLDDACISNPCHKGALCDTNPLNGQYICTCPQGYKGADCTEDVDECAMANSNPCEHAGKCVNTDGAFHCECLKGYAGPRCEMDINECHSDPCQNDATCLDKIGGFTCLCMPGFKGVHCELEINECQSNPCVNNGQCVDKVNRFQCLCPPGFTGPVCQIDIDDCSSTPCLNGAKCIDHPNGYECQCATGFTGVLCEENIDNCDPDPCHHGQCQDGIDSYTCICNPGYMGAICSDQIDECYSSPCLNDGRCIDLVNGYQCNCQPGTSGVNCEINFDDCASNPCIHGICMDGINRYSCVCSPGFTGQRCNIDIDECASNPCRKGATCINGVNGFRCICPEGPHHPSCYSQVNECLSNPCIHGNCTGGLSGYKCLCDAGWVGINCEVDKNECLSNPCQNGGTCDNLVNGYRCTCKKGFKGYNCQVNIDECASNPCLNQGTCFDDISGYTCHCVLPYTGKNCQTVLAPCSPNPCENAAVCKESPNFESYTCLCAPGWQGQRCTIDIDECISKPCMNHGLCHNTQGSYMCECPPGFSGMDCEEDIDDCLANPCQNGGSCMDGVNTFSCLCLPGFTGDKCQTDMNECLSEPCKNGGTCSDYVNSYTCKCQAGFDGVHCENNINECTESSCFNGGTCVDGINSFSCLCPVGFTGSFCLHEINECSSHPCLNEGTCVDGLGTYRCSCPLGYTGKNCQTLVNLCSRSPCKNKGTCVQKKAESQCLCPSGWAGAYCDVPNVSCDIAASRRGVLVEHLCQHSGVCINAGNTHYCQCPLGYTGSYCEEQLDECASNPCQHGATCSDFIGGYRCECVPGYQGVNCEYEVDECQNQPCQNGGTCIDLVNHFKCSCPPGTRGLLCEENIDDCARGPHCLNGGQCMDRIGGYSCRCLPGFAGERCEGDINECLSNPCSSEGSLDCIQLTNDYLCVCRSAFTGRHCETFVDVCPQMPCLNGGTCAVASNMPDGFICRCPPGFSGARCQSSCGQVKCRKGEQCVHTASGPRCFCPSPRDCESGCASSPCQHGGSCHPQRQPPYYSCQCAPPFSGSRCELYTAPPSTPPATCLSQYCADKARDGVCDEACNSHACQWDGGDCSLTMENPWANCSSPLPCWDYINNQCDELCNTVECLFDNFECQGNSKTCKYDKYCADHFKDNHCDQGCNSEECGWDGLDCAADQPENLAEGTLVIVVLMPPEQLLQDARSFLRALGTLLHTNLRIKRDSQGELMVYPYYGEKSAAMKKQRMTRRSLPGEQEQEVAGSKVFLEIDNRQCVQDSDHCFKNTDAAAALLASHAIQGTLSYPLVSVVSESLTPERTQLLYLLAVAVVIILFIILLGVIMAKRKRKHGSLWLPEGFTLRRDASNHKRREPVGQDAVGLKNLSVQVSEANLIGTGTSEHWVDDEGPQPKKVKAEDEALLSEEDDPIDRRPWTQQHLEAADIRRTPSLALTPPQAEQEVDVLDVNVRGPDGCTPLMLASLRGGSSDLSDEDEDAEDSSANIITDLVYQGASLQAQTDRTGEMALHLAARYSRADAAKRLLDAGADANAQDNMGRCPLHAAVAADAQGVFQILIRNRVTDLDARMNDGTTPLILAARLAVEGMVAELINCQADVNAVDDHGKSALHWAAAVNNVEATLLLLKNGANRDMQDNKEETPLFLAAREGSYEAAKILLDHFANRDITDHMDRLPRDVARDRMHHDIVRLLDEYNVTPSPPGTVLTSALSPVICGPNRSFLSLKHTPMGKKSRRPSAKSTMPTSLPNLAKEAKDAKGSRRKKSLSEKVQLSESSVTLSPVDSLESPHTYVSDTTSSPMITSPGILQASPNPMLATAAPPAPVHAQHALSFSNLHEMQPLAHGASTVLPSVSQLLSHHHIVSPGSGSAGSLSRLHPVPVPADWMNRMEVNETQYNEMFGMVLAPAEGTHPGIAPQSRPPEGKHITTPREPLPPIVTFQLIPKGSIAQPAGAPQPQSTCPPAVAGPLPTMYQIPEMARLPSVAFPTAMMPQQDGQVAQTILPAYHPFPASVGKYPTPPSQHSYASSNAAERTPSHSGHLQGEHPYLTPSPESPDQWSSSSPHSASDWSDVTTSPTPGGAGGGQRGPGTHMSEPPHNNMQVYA

Consider `COCCCNC(=O)[C@@]1(c2ccc([N+](=O)[O-])cc2)CC(=O)N(C(C)C)[C@@H]1c1ccc(CO)cc1`, for which the composite z-score in [1] was 0.135; in test [2] it was -0.169; in [3] it was -0.059; in [4] it was -0.0621; in test [5], -0.588; in test [6], -0.714. Further, the composite z-score was determined as 0.539 in [7]; 0.116 in [9]; 0.526 in [10]; 0.197 in test [11]; 0.15 in [15]; 0.701 in [17]. Besides, the figures for the composite z-score in test [18], in test [19] and in [20] were -0.363, -0.617 and -0.071, respectively. Besides, the z-score in test [8] is 0.195 (inactive); in [12], -0.411 (inactive); in [13] it was -0.46 (inactive); in test [14] it was -0.363 (inactive); in test [16] it was 0.409 (inactive).
Turning to `COC(=O)[C@@]1(Cc2ccc(OC)cc2)[C@H]2c3cc(C(=O)N4CCCC4)n(Cc4ccc(S(C)(=O)=O)cc4)c3C[C@H]2CN1C(=O)c1ccccc1`, the composite z-score in test [1] is 0.438; in test [2] it was -0.208; in test [3], 0.296; in [4], 0.587; in test [5], 1.59; in test [6], 2.07. Also, the composite z-score in test [7] was 1.31; in test [9] it was 1.25; in test [10], 0.0053; in [11], -0.42; in [15], 3; in [17] it was 0.205. Besides, the figures for the composite z-score in test [18], in test [19] and in test [20] were 0.419, 1.02 and 0.297, respectively. In addition, the z-score in [8] is 0.862 (inactive); in [12], -0.288 (inactive); in test [13] it was 0.868 (inactive); in test [14], 1.16 (inactive); in test [16], -0.247 (inactive).
Regarding `C=C(C(=O)CC[C@H](OC(=O)c1ccccc1-c1ccccc1C(=O)O)c1ccccc1OCCO)C(C)C`, the composite z-score in test [1] was -0.148; in [2] it was 0.724; in [3], -0.163; in test [4] it was 0.782; in test [5] it was 0.393; in test [6] it was 0.61. For the same molecule, the composite z-score is 1.18 in [7]; 0.117 in [9]; -0.0994 in test [10]; 1.41 in test [11]; 1.46 in test [15]; -0.199 in test [17]. Further, the composite z-score is 0.695 in [18], 0.257 in test [19] and -0.194 in test [20]. The z-score was -1.38 (inactive) in test [8]; 0.574 (inactive) in [12]; -0.788 (inactive) in test [13]; -0.927 (inactive) in test [14]; 0.968 (inactive) in [16].
As to `Cc1ccc(S[C@]2(C(=O)NC(C)C)CC(=O)N(Cc3ccccc3Cl)[C@@H]2c2ccc(CO)cc2)cc1`, the composite z-score in [1] is 0.827; in [2], -1.59; in [3] it was -0.0474; in test [4], -0.519; in [5] it was -0.266; in test [6] it was 1.03. Further, the composite z-score in test [7] was 1.37; in [9] it was -0.519; in test [10], -0.169; in test [11] it was -0.577; in [15], 2.06; in [17], 0.0425. Further, the figures for the composite z-score in test [18], in test [19] and in [20] were -0.82, -0.452 and -0.227, respectively. In addition, the z-score is -3.34 (inactive) in test [8]; -0.651 (inactive) in [12]; -1.13 (inactive) in test [13]; -0.072 (inactive) in [14]; -1.29 (inactive) in test [16].
For `CN(C)C(=O)[C@@]1(Cc2ccccc2)COC(c2ccc(OCCCO)cc2)=N1`, the composite z-score is 0.862 in test [1]; -0.111 in [2]; 0.0412 in test [3]; -0.055 in test [4]; -0.266 in [5]; 1.81 in test [6]. Besides, the composite z-score in test [7] is 0.61; in test [9] it was -0.341; in [10], 0.217; in test [11] it was 0.243; in test [15] it was 2.87; in test [17] it was 0.137. For the same molecule, the composite z-score was -0.955 in [18], -0.451 in test [19] and 0.0005 in test [20]. Besides, the z-score is -0.698 (inactive) in [8]; -0.0054 (inactive) in [12]; -4.61 (inactive) in test [13]; -1.59 (inactive) in test [14]; 1.31 (inactive) in test [16].
